Source: PubChem BioAssay AID1159580 (chemical genetic matrix, 2015)
Among all 5,500 compounds or so, about 2,000 (36%) were called active. About 18% were inconclusive and are not listed. Rule as the data show it: active = normalized growth mostly below about 0.91 (no sharp cut-off); inconclusive = no clear call, values can overlap the other calls; inactive = mostly above about 0.92. Some of the results follow.

Assay: chemical genetic growth profiling, strain panel (AID 1159580);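 also: tested at 20 µM; growth read once vehicle control cultures reached saturation at 30 °C; 1 = growth at the plate median or of vehicle wells; lower values mean less growth of the strain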
Conditions: growth OD

Measured: normalized growth

C/C=C(\C)C(=O)O[C@H]1C[C@@H](OC(C)=O)[C@@]2(C(=O)OC)CO[C@@H]3C2[C@]12CO[C@](O)(C(=O)OC)[C@H]2[C@](C)(C12O[C@@]1(C)[C@H]1C[C@@H]2OC2OC=C[C@@]21O)[C@@H]3O (some centres not stated)
inactive: S. cerevisiae deletion strains, locus YJR075W, strain HOC1, stronger effect = lower value 0.998 | S. cerevisiae deletion strains, locus YKL009W, strain mrt4, stronger effect = lower value 0.996 | S. cerevisiae deletion strains, locus YKL068W, stronger effect = lower value 0.987 | S. cerevisiae deletion strains, locus YKL085W, strain MDH1 (second series), stronger effect = lower value 0.998 | S. cerevisiae deletion strains, locus YKL085W, strain MDH1, stronger effect = lower value 0.998 | S. cerevisiae deletion strains, locus YKL160W, strain elf1, stronger effect = lower value 0.954 | S. cerevisiae deletion strains, locus YKL190W, strain CNB1, stronger effect = lower value 0.997 | S. cerevisiae deletion strains, locus YKR001C, strain vps1, stronger effect = lower value 0.988 | S. cerevisiae deletion strains, locus YKR026C, strain gcn3, stronger effect = lower value 0.992 | S. cerevisiae deletion strains, locus YKR091W, strain srl3, stronger effect = lower value 0.964 | S. cerevisiae deletion strains, locus YLL001W, strain dnm1, stronger effect = lower value 0.965 | S. cerevisiae deletion strains, locus YLL026W, stronger effect = lower value 0.978 | S. cerevisiae deletion strains, locus YLL041C, strain sdh2, stronger effect = lower value 0.975 | S. cerevisiae deletion strains, locus YLR027C, strain aat2, stronger effect = lower value 0.991 | S. cerevisiae deletion strains, locus YLR039C, strain RIC1, stronger effect = lower value 1.04 | S. cerevisiae deletion strains, locus YLR058C, strain SHM2, stronger effect = lower value 0.982 | S. cerevisiae deletion strains, locus YLR102C, strain apc9, stronger effect = lower value 0.979 | S. cerevisiae deletion strains, locus YLR113W, strain HOG1, stronger effect = lower value 1.02 | S. cerevisiae deletion strains, locus YLR221C, strain rsa3, stronger effect = lower value 0.999 | S. cerevisiae deletion strains, locus YLR258W, strain gsy2, stronger effect = lower value 0.969 | S. cerevisiae deletion strains, locus YLR262C, strain YPT6 (second series), stronger effect = lower value 0.968 | S. cerevisiae deletion strains, locus YLR262C, strain YPT6, stronger effect = lower value 1.03 | S. cerevisiae deletion strains, locus YLR268W, strain sec22, stronger effect = lower value 0.913 | S. cerevisiae deletion strains, locus YLR320W, strain mms22, stronger effect = lower value 0.992 | S. cerevisiae deletion strains, locus YLR330W, strain CHS5, stronger effect = lower value 0.996 | S. cerevisiae deletion strains, locus YLR342W, strain FKS1 (second series), stronger effect = lower value 1.05 | S. cerevisiae deletion strains, locus YLR342W, strain FKS1, stronger effect = lower value 0.983 | S. cerevisiae deletion strains, locus YLR357W, strain rsc2, stronger effect = lower value 0.978 | S. cerevisiae deletion strains, locus YLR370C, strain arc18, stronger effect = lower value 0.987 | S. cerevisiae deletion strains, locus YLR371W, strain rom2, stronger effect = lower value 0.971 | S. cerevisiae deletion strains, locus YLR384C, strain iki3, stronger effect = lower value 0.976 | S. cerevisiae deletion strains, locus YLR418C, strain cdc73, stronger effect = lower value 1 | S. cerevisiae deletion strains, locus YML016C, strain PPZ1, stronger effect = lower value 0.985 | S. cerevisiae deletion strains, locus YML032C, strain rad52, stronger effect = lower value 0.957 | S. cerevisiae deletion strains, locus YML120C, strain ndi1, stronger effect = lower value 0.979 | S. cerevisiae deletion strains, locus YML124C, strain tub3, stronger effect = lower value 0.99 | S. cerevisiae deletion strains, locus YMR058W, strain fet3, stronger effect = lower value 0.973 | S. cerevisiae deletion strains, locus YMR078C, strain ctf18, stronger effect = lower value 0.963 | S. cerevisiae deletion strains, locus YMR125W, strain sto1, stronger effect = lower value 0.958 | S. cerevisiae deletion strains, locus YMR129W, stronger effect = lower value 0.991 | S. cerevisiae deletion strains, locus YMR205C, strain PFK2, stronger effect = lower value 0.984 | S. cerevisiae deletion strains, locus YMR223W, strain ubp8, stronger effect = lower value 0.998 | S. cerevisiae deletion strains, locus YMR231W, strain pep5, stronger effect = lower value 0.968 | S. cerevisiae deletion strains, locus YMR263W, strain SAP30, stronger effect = lower value 0.987 | S. cerevisiae deletion strains, locus YMR307W, strain GAS1, stronger effect = lower value 0.987 | S. cerevisiae deletion strains, locus YNL067W, strain RPL9B, stronger effect = lower value 0.979 | S. cerevisiae deletion strains, locus YNL071W, strain lat1, stronger effect = lower value 0.983 | S. cerevisiae deletion strains, locus YNL128W, strain TEP1, stronger effect = lower value 0.993 | S. cerevisiae deletion strains, locus YNL153C, strain GIM3, stronger effect = lower value 0.988 | S. cerevisiae deletion strains, locus YNL183C, strain NPR1, stronger effect = lower value 0.972 | S. cerevisiae deletion strains, locus YNL209W, strain ssb2, stronger effect = lower value 0.989 | S. cerevisiae deletion strains, locus YNL233W, strain BNI4, stronger effect = lower value 0.98 | S. cerevisiae deletion strains, locus YNL248C, strain rpa49, stronger effect = lower value 0.967 | S. cerevisiae deletion strains, locus YNL250W, strain rad50, stronger effect = lower value 0.981 | S. cerevisiae deletion strains, locus YNL271C, strain bni1, stronger effect = lower value 0.97 | S. cerevisiae deletion strains, locus YNL298W, strain CLA4, stronger effect = lower value 0.968 | S. cerevisiae deletion strains, locus YNL307C, strain MCK1, stronger effect = lower value 0.983 | S. cerevisiae deletion strains, locus YNL322C, strain KRE1 (second series), stronger effect = lower value 0.977 | S. cerevisiae deletion strains, locus YNL322C, strain KRE1, stronger effect = lower value 0.995 | S. cerevisiae deletion strains, locus YNR049C, strain mso1, stronger effect = lower value 0.976 | S. cerevisiae deletion strains, locus YNR052C, strain pop2, stronger effect = lower value 0.973 | S. cerevisiae deletion strains, locus YOL006C, strain TOP1, stronger effect = lower value 0.926 | S. cerevisiae deletion strains, locus YOL012C, strain htz1 0.809 | S. cerevisiae deletion strains, locus YOL147C, strain pex11, stronger effect = lower value 0.981 | S. cerevisiae deletion strains, locus YOR001W, strain rrp6, stronger effect = lower value 0.995 | S. cerevisiae deletion strains, locus YOR061W, strain CKA2, stronger effect = lower value 0.989 | S. cerevisiae deletion strains, locus YOR069W, strain VPS5, stronger effect = lower value 0.982 | S. cerevisiae deletion strains, locus YOR070C, strain gyp1, stronger effect = lower value 1 | S. cerevisiae deletion strains, locus YOR080W, strain dia2, stronger effect = lower value 0.991 | S. cerevisiae deletion strains, locus YOR083W, strain WHI5, stronger effect = lower value 0.968 | S. cerevisiae deletion strains, locus YOR106W, strain vam3, stronger effect = lower value 0.938 | S. cerevisiae deletion strains, locus YOR136W, strain idh2, stronger effect = lower value 0.974 | S. cerevisiae deletion strains, locus YOR144C, strain elg1, stronger effect = lower value 0.973 | S. cerevisiae deletion strains, locus YOR184W, strain ser1, stronger effect = lower value 0.967 | S. cerevisiae deletion strains, locus YOR231W, strain MKK1, stronger effect = lower value 0.989 | S. cerevisiae deletion strains, locus YOR265W, strain rbl2, stronger effect = lower value 0.984 | S. cerevisiae deletion strains, locus YOR270C, strain vph1, stronger effect = lower value 0.93 | S. cerevisiae deletion strains, locus YOR290C, strain snf2, stronger effect = lower value 0.946 | S. cerevisiae deletion strains, locus YOR316C, strain cot1, stronger effect = lower value 0.977 | S. cerevisiae deletion strains, locus YPL051W, strain arl3, stronger effect = lower value 0.98 | S. cerevisiae deletion strains, locus YPL055C, strain LGE1, stronger effect = lower value 1.01 | S. cerevisiae deletion strains, locus YPL078C, strain atp4, stronger effect = lower value 0.942 | S. cerevisiae deletion strains, locus YPL106C, strain sse1, stronger effect = lower value 1 | S. cerevisiae deletion strains, locus YPL240C, strain hsp82, stronger effect = lower value 0.985 | S. cerevisiae deletion strains, locus YPL241C, strain CIN2, stronger effect = lower value 1 | S. cerevisiae deletion strains, locus YPL256C, strain CLN2, stronger effect = lower value 0.971 | S. cerevisiae deletion strains, locus YPR119W, strain clb2, stronger effect = lower value 0.991 | S. cerevisiae deletion strains, locus YPR141C, strain kar3, stronger effect = lower value 0.977 | S. cerevisiae deletion strains, locus YPR163C, strain tif3, stronger effect = lower value 0.97 | S. cerevisiae deletion strains, locus YPR167C, strain met16, stronger effect = lower value 0.978 | S. cerevisiae deletion strains, strain wtn01, stronger effect = lower value 0.948 | S. cerevisiae strains, strain wild type, stronger effect = lower value 0.994
